Inconclusive results are not listed. A number with no mark means an inactive call. Activity calls are given as the source filed them. Calls come from the whole dose curve; as a rule, active = well fitted curve in the direction sought with a large enough effect; inconclusive = small, poorly fitted or top-dose-only effect, or another doubt; inactive = no such curve, though single readings can be large; an effect the other way counts as inactive or inconclusive.

Our source for the Potency, activation and activity change, negative = inhibition values is PubChem BioAssay (NCATS).

For assay [1], the target named is Cellular tumor antigen p53 (Homo sapiens) (UniProt P04637). The assay can be described thus: Primary qHTS for small molecule compounds that upregulate eGFP-tagged delta133p53alpha (in N-terminal) cells. (AID 2060322).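 For activation: cells pre-induced with doxycycline then dosed without doxycycline; series mostly up to about 56 µM; 0% = DMSO vehicle and 100% = reference activator.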 Note: nearly all actives have a fitted effect of over 75% in size. Note: potency is the fitted concentration of half-maximal effect. To be noted: NCI-H358 eGFP-delta133p53alpha fluorescence, 24 h; activation: active compounds read high. Summed up:
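NCI-H358 cells pre-induced 24 h with 10 ng/ml doxycycline for eGFP-delta133p53alpha, plated dox-free and exposed 24 h at 37C to titrated compounds. Fixed, Hoechst-stained; gated GFP peak intensity by laser scanning cytometry, normalized to DMSO (0%) and 57.5 uM 5-azacytidine (100%).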
For orientation: qHTS replaces the single test concentration by a dilution series.

Assay [2] has as its target Aldehyde dehydrogenase, mitochondrial (Homo sapiens) (UniProt P05091). The assay can be described thus: qHTS for Inhibitors of the Aldehyde Dehydrogenase Family (ALDH2) Primary screen (AID 2061308).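 Note: plate controls were vehicle for no effect and reference inhibitor for full effect; nearly all actives have a fitted effect of over 55% in size.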
The target of assay [3] is Retinaldehyde dehydrogenase 3 (Homo sapiens) (UniProt P47895). The assay can be described thus: qHTS for Inhibitors of the Aldehyde Dehydrogenase Family (ALDH1A3) Primary screen (AID 2061315).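 Note: plate controls were DMSO vehicle for no effect and reference inhibitor for full effect.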

Cellular tumor antigen p53 (Homo sapiens), sequence (P04637 whole entry, looked up): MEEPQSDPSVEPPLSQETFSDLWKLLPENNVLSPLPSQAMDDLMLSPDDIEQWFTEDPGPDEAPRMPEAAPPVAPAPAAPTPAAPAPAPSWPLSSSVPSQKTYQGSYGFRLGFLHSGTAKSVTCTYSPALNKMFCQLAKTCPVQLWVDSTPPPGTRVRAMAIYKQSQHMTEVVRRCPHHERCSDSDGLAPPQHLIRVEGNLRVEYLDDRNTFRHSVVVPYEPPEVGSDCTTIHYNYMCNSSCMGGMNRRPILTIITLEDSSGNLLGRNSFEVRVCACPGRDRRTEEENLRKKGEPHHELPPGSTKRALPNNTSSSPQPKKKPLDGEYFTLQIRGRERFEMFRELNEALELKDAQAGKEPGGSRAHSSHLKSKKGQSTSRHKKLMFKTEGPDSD

Regarding `C=C1C(=O)O[C@@H]2/C=C(\CO)CC/C=C(/C=O)C[C@H](O)[C@@H]12`, the Potency in assay [1] is 26.9 µM (active). Also, the Potency result in assay [2] and in assay [3] was “inactive” each time.

Consider `CC1(O)CCC2C(C3C1CCC3(C)O)C2(C)C` (centres undefined), for which the activation in assay [1] was -1.79%. For the same compound, the Potency result in assay [2] and in assay [3] was “inactive” each time.

Take `O=C(O)CC/C=C\C[C@H]1CO[C@@H](c2ccccc2Cl)O[C@H]1c1ccccc1O`: the activation in assay [1] was -9.67%. Also, the Potency result in assay [2] and in assay [3] was “inactive” throughout.

Turning to `CC1CCC2C(C)(C)[C@@H](O)CC[C@]2(C)C12Cc1c(O)cc3c(c1O2)CN(C(CCC(=O)O)C(=O)O)C3=O` (some centres undefined), in assay [1], the activation was 23.2%. Besides, the Potency entry in assay [2] and in assay [3] was “inactive” each time.

Regarding `COC(=O)C1=COC(OC2OC(CO)C(O)C(O)C2O)C2C(COC(=O)/C=C/c3ccc(O)cc3)C(O)C(O)C12` (centres undefined), in assay [1], the activation is -6.87%. Further, the Potency entry in assay [2] and in assay [3] was “inactive” throughout.

For the compound `COC(=O)C1=CO[C@@H](O[C@@H]2O[C@H](CO)[C@@H](O)[C@H](O)[C@H]2O)/C(=C\CO)[C@@H]1CC(=O)OCCc1ccc(O)cc1`, the activation in assay [1] was -20.6%. The Potency entry in assay [2] and in assay [3] was “inactive” throughout.

As for `C[C@@H]1CC[C@]2(C(=O)O)CC[C@]3(C)C(=CCC4[C@]5(C)C(CC[C@]43C)C(C)(C)[C@@H](O)[C@H](O)[C@@H]5O)C2[C@]1(C)O` (some centres undefined), the activation in assay [1] is -4.46%. For the same compound, the Potency result in assay [2] and in assay [3] was “inactive” each time.

On to `COC1C(=O)CCC2(CO2)C1(O)C1(C)OC1CC=C(C)C` (centres undefined), for which, in assay [1], the activation was -9.82%. For the same compound, the Potency result in assay [2] and in assay [3] was “inactive” in each case.

Take `CC1(C)CC[C@]2(C(=O)O[C@@H]3O[C@H](CO)[C@@H](O)[C@H](O)[C@H]3O)CC[C@]3(C)C(=CCC4[C@@]5(C)CC[C@H](O[C@@H]6O[C@H](C(=O)O)[C@@H](O)[C@H](O)[C@H]6OC6OC(CO)C(O)C(O)C6O)C(C)(C)C5CC[C@]43C)[C@@H]2C1` (some centres undefined): the activation in assay [1] was -5.36%. Moreover, the Potency result in assay [2] and in assay [3] was “inactive” throughout.

As to `CC1=C2CC(C)(C)CC2C(O)C2=C(C1)C(=O)OC2O` (centres undefined), in assay [1], the activation is -7.14%. Also, the Potency entry in assay [2] and in assay [3] was “inactive” each time.

Take `CCN1C(=O)c2ccccc2C1Nc1ccc(OCCN2CCCCC2)cc1` (centres undefined): the activation in assay [1] was -18.4%. For the same compound, the Potency entry in assay [2] and in assay [3] was “inactive” each time.

Consider `C1CCN2CC3C[C@@H](CN4CCCC[C@@H]34)[C@H]2C1`, for which, in assay [1], the activation was -23.2%. Besides, the Potency entry in assay [2] and in assay [3] was “inactive” each time.

Take `CC(=O)O[C@@H]1[C@H](O[C@@H]2O[C@@H](CO)[C@H](O)[C@H]2O)[C@@H](O[C@@H]2O[C@@H](C)[C@H](O[C@@H]3OC[C@@H](O)[C@H](O)[C@H]3O)[C@@H](O)[C@H]2O)[C@H](OC(=O)[C@]23CCC(C)(C)C[C@H]2C2=CCC4[C@@]5(C)CC[C@H](O[C@@H]6O[C@H](C(=O)O)[C@@H](O)[C@H](O)[C@H]6O[C@@H]6O[C@H](CO)[C@H](O)[C@H](O)[C@H]6O)[C@@](C)(C=O)C5CC[C@@]4(C)[C@]2(C)CC3)O[C@@H]1C` (some centres undefined): the activation in assay [1] was -13.7%. In addition, the activity change, negative = inhibition in assay [2] was 4.21% [at 11.2 µM]; in assay [3], 3.44% [at 11.2 µM].

`C=C1CCC2C(C)(C(=O)O)CCCC2(C)C1CCC1=CCOC1=O` (centres undefined): the activation in assay [1] was 31.2%. In addition, the Potency result in assay [2] and in assay [3] was “inactive” in each case.

Take `COc1ccc(/C=C/C(=O)O[C@H]2[C@@H]3C=CO[C@@H](O[C@@H]4O[C@H](CO)[C@@H](O)[C@H](O)[C@H]4O)[C@@H]3[C@@]3(CO)O[C@@H]23)cc1O`: the activation in assay [1] was -2.29%. For the same compound, the Potency entry in assay [2] and in assay [3] was “inactive” throughout.

With `CC1=C2CC(=O)C(C)CC/C=C(\C)CC2(O)OC1=O` (centres undefined), the activation in assay [1] was -1.53%. The Potency result in assay [2] and in assay [3] was “inactive” in each case.

Turning to `COC1=CC(=O)O[C@@H](/C=C/c2ccccc2)[C@@H]1O`, the activation in assay [1] is 9.82%. In addition, the Potency entry in assay [2] and in assay [3] was “inactive” throughout.

As to `C[C@@H]1O[C@@H](OC2C(O[C@H]3[C@H](O[C@H]4CC[C@@]5(C)C(CC[C@]6(C)C5CC=C5C7CC(C)(C)CC(O)[C@]7(C)CC[C@]56C)C4(C)C)O[C@H](C(=O)O)[C@@H](O)[C@@H]3O)OC(CO)C(O)C2O)[C@H](O)[C@H](O)[C@H]1O` (some centres undefined), in assay [1], the activation was -6.11%. For the same compound, the Potency entry in assay [2] and in assay [3] was “inactive” each time.

On to `COC1CC(=O)C23C(=O)NC(CC(C)C)C2C(C)C(C)=CC3/C=C(\C)CCCC1O` (centres undefined), for which the activation in assay [1] was 16.8%. Besides, the Potency result in assay [2] and in assay [3] was “inactive” in each case.

Turning to `CC(=O)O[C@H]1[C@H](OC(=O)C(C)C)[C@]2(C)OC3(CC[C@]2(C)[C@H]2CCC[C@]4(CO4)[C@]12C)COC(=O)C3` (some centres undefined), the activation in assay [1] is 1.53%. Besides, the Potency result in assay [2] and in assay [3] was “inactive” throughout.

For the compound `O=C(OCc1cccc(O)c1O[C@@H]1O[C@H](CO)[C@@H](O)[C@H](O)[C@H]1O)C1(O)C(=O)C2C=CC1C1C=CC(=O)C(O)(C(=O)OCc3cccc(O)c3O[C@@H]3O[C@H](CO)[C@@H](O)[C@H](O)[C@H]3O)C21` (some centres undefined), the activation in assay [1] was -29.8%. In addition, the Potency entry in assay [2] and in assay [3] was “inactive” throughout.

For the compound `CC[C@@H](C)[C@@H]1OC2(C=C[C@H]1C)C[C@@H]1C[C@H](C/C=C(\C)[C@H](O[C@H]3C[C@H](OC)[C@H](O[C@H]4C[C@H](OC)[C@H](NC(C)=O)[C@H](C)O4)[C@H](C)O3)[C@H](C)/C=C/C=C3\CO[C@H]4[C@H](O)C(C)=C[C@@H](C(=O)O1)[C@@]34O)O2` (some centres undefined), the activation in assay [1] is 24.3%. The Potency entry in assay [2] and in assay [3] was “inactive” each time.

`C=C(C(=O)O)[C@@H]1CC=C(CCC(C)=O)[C@@H](C)CC1`: the activation in assay [1] was 8.93%. Besides, the Potency result in assay [2] and in assay [3] was “inactive” throughout.
